HCMV antiviral – human cytomegalovirus inhibition; HFF cells, HCMV-luciferase reporter, 72 h; stronger effect = lower value; AID 1259415; 410,000 compounds, 4.5% hits; activity change, negative = inhibition, % at 57.5 µM; in the data active = activity change below about -60%; inconclusive = no clear call, values can overlap the other calls; inactive = above about -39%
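Two compound doses tested in HFFs infected with HCMV-luciferase, MOI 1 PFU/cell, 72 h at 37C. Lysate luminescence read with OneGlo; data normalized against buffer-only and 10uM Salinomycin inhibitor controls.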
Lassa entry inh – inhibitors of Lassa virus binding or cell entry; Potency, µM (series often up to 37.9 µM), inactives show at the top dose activity change, negative = inhibition, actives largely listed as inhibitors; Lassa virus pseudotype entry inhibition, cell reporter; 300,000 compounds, 1.2% hits; AID 540256; calls by dose curve; tested in HEK293 cells; also: potency is read from the fitted curve at half-maximal effect; nearly all actives have a fitted effect of over 50% in size
MARV entry inh – blocks Marburg virus binding to or entry into cells | Marburg virus pseudotyped entry inhibition, cell reporter | Potency, µM (highest dose often 37.8 µM), for inactives: at the top dose activity change, negative = inhibition, usual class: inhibitors | 300,000 compounds, 1.8% hits | AID 540276; calls by dose curve; tested in HEK293 cells; also: potency is read from the fitted curve at half-maximal effect
FMDV inh – blocks foot and mouth disease virus; FMDV antiviral cell-based qHTS; 410,000 compounds, 1.2% hits; Potency, µM (doses to about 57.9 µM), without a hit: at the top dose activity change, negative = inhibition, most hits filed as inhibitors; calls by dose curve; tested in HEK293T cells; also: read-out not given here; potency is read from the fitted curve at half-maximal effect; nearly all actives have a fitted effect of over 45% in size
* hit, by the source's call; u = inconclusive; x = no result given; + = active, no number; [ ] = another dose, or the depositor's remark. Most compounds without a hit are left out; they make up all but 6.2% or so of the library. % is scaled to controls: 0 for no effect and ±100 for the full control effect.

SMILES	HCMV antiviral	Lassa entry inh	MARV entry inh	FMDV inh
Cc1ccc(S(=O)(=O)NCC2CCCO2)cc1 (stereo not given)	18	10%	29%	13%
COc1ccc(-c2cc(C(F)(F)F)nc(SCCC(=O)Nc3ccc(OC)c(OC)c3)n2)cc1	u	-3%[46.1 µM]	u	0%
Cc1ccc2c(c1)C(C1(O)C(=O)N(Cc3ccccc3)c3ccccc31)C(=O)N2C (stereo not given)	3	x	x	x
S=C(Nc1ccc(Nc2ccccc2)cc1)NC1CCCCCC1	-87*	u	u	28µM*
COc1ccccc1-c1cc(C(F)(F)F)nc(S(=O)(=O)CCCC(=O)O)n1	-14	7%	u	25µM*
CCCN(Cc1cccs1)C(=O)Nc1ccccc1C	28	2%[46.1 µM]	u	-2%
CCCSc1nc2c(cnn2-c2ccccc2)c(=O)n1N	73	8.9µM*	u	-6%
c1ccc(CNCCC(Cc2ccccc2)c2ccco2)cc1 (stereo not given)	24	u	u	-5%
Cc1ccc(Cl)cc1NC(=O)CC(O)(C(F)(F)F)C(F)(F)F	-102*	u	u	x
COCCNc1ncnc2ccc(-c3c(C)noc3C)cc12	x	x	x	2%
COc1ccccc1CNC(=O)CCC1N=C2c3ccccc3N=C(SCc3ccc(C)cc3)N2C1=O (stereo not given)	18	-25%[46.1 µM]	x	31%
CCOC(=O)C(CC)(CC)C(=O)/C=C/c1cccc(Br)c1	-75*	u	u	22µM*
COc1ccc(C)cc1NC(=O)CN1c2ccccc2S(=O)(=O)c2ccccc21	14	9%[46.1 µM]	x	-25%
Cc1ccccc1CN1C(=O)CN=C(c2ccccc2)c2cc(Cl)ccc21	-71*	u	x	u
Cc1ccccc1-c1ccc2c(c1)COCC(=O)N2C	1	x	x	x
CCCNC(=O)N1[C@H](c2ccc(C)s2)[C@@H](C)C(=O)[C@@H](C)[C@@H]1c1ccc(C)s1	-15	-4%[46.1 µM]	2%[46.1 µM]	0%
CN1CCN(c2ccc(Cl)cc2NC(=O)c2cc(=O)[nH]c3ccccc23)CC1	-98*	x	x	0%
FC(F)(F)c1cccc(Sc2cc(C(F)(F)F)nc(-c3ccccn3)n2)c1	-16	-8%	u	u
COc1cccc(OC)c1Nc1nc(C)nc2c1nnn2Cc1ccccc1Cl	-10	2%	0%[46.1 µM]	-14%
Cc1ccc2c(c1)CN(CCC(=O)NCc1cc(C)n(C)n1)CC(C)O2 (stereo not given)	x	x	x	-6%
CCC(=O)N1[C@H](CO)[C@@H]2c3ccccc3N(C(=O)Nc3ccc(Cl)cc3)C[C@@H]21	21	x	x	x
COc1ccccc1C1NC(=O)NC(C)=C1C(=O)OCc1ccccc1 (stereo not given)	6	u	u	u
C=CCSc1nc2ccccc2n1C(=O)/C=C/c1ccc(OC)c(OC)c1	-103*	8.2µM*	u	u
O=C(NCc1ccccc1Cl)c1ccc(NC(=O)N2CCSc3ncccc32)cc1	+	4%[46.1 µM]	x	-4%
CC(=O)C1=C(c2ccc(C)cc2)N(C(C)=O)n2c(nnc2-c2ccccc2)S1	39	-7%[46.1 µM]	x	-20%
SMILES	HCMV antiviral	Lassa entry inh	MARV entry inh	FMDV inh
CC(C)(C)n1nnnc1C(c1cccs1)N(Cc1ccc(Cl)cc1)CC1CCCO1 (stereo not given)	-70*	u	u	u
COCCn1c(-c2ccco2)csc1=Nc1cccnc1	59	0%	12%	-21%
CC(C)NC(=O)C1CC(=O)N(CCc2ccc(F)cc2)C1 (stereo not given)	-4	x	x	0%
CSc1nnc(CNC(=O)c2cccc3ccccc23)n1-c1ccccc1C	x	x	x	1%
Cc1ccc(S(=O)(=O)Nc2cccc(-c3cn4ccsc4n3)c2)cc1	u	4.5µM*	u	80%
Cc1ccc(Cn2cc(CN3CC(N4CCN(CCN(C)C)CC4)CS3(=O)=O)nn2)cc1 (stereo not given)	1	x	x	-23%
OCCCNc1cc(-c2ccnc(Nc3cccc(Cl)c3)n2)ccn1	-97*	x	x	u
COc1ccc(Cl)cc1Nc1nc(-c2sc(NC(=O)C(C)(C)C)nc2C)cs1	-90*	x	x	-35%
